Our source for the outcome and AC50 values is PubChem BioAssay (EPA / NIEHS).

The source made the active and inactive calls. The calls were made as follows: active = hit-call score of the fitted dose curve at least 0.9, where 1 is the maximum; inactive = score below 0.9.

Experiment [1] has as its target Paired box protein Pax-6 (Homo sapiens) (UniProt P26367). The experiment is described as follows: ATG_Pax6_CIS: Attagene CIS-FACTORIAL HepG2 Assay for human Paired Box 6 (PAX6) (AID 2282956). Particulars: HepG2 CIS-FACTORIAL PAX6 reporter transcription, RNA readout; actives raise or lower the signal. A digest of the protocol:
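HepG2 cells transiently transfected with cis-promoter-driven multiplexed reporter units sensing endogenous transcription factor activity; 24 h chemical exposure. Reporter mRNA quantified by RT-PCR, 6-FAM labelling, HpaI digestion and capillary electrophoresis; bidirectional fit versus DMSO baseline.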

A short description of experiment [2]: ATG_PXRE_CIS: Attagene CIS-FACTORIAL HepG2 Assay for human Pregnane X Receptor Element (PXRE) (AID 2282957). Particulars: HepG2 Attagene CIS-FACTORIAL PXRE reporter, mRNA; actives raise or lower the signal. A digest of the protocol:
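Transfect HepG2 with MRTUs (cis promoter elements); dose chemical, incubate 24 h; isolate RNA, RT with oligo(dT), PCR, 6-FAM label, HpaI cut, CE. Gain/loss fit vs DMSO.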

The nature of experiment [3]: ATG_RORE_CIS: Attagene CIS-FACTORIAL HepG2 Assay for human RAR-related Orphan Receptor Element (RORE) (AID 2282959). The settings on record: HepG2 Attagene cis-factorial RORE reporter, mRNA; actives raise or lower the signal. In short, it runs like this:
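Measured here: transcript induction of a cis-regulated reporter in HepG2 cells transiently transfected via FuGene 6. After 24 h, RNA was processed by RT-PCR and fluorescent capillary electrophoresis; DMSO defined baseline activity.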

Experiment [4] can be described thus: ATG_Sox_CIS: Attagene CIS-FACTORIAL HepG2 Assay for human SRY-box transcription factor (SOX) (AID 2282960). The settings on record: HepG2 Attagene cis-factorial SOX reporter, mRNA; actives raise or lower the signal. A digest of the protocol: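 Using transiently transfected HepG2 cells, reporter transcription driven by cis elements was assessed 24 h after dosing. Signal was fluorescence of capillary-separated RT-PCR products, with DMSO defining baseline activity.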

Experiment [5] deals with Transcription factor Sp1 (Homo sapiens) (UniProt P08047). The experiment can be described thus: ATG_Sp1_CIS: Attagene CIS-FACTORIAL HepG2 Assay for human Specificity Protein 1 (Sp1) (AID 2282961). Particulars: HepG2 Sp1 cis-reporter transcription, actives raise or lower the signal. A digest of the protocol: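 After transient transfection of HepG2 cells with cis-promoter reporter units and 24 h chemical treatment, reporter transcripts were quantified by RT-PCR and capillary electrophoresis fluorescence. Gain- and loss-of-signal fitted against DMSO.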

Experiment [6] can be described thus: ATG_SREBP_CIS: Attagene CIS-FACTORIAL HepG2 Assay for human Sterol Regulatory Element Binding (SREBP) (AID 2282962). Particulars: HepG2 Attagene cis-factorial SREBP reporter, mRNA; actives raise or lower the signal. A digest of the protocol:
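HepG2 cells transiently transfected with multiplexed cis-promoter reporter units sensing endogenous transcription factors; reporter mRNA measured 24 h after dosing by RT-PCR, 6-FAM labeling, HpaI digestion and capillary electrophoresis. Bidirectional fit versus DMSO.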

Experiment [7] is described as follows: ATG_TA_CIS: Attagene CIS-FACTORIAL HepG2 Assay for human TA Basal Promoter (AID 2282964). The settings on record: HepG2 Attagene CIS-factorial TA basal promoter reporter; actives raise or lower the signal. In short, it runs like this:
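Transfected HepG2, 24 h compound exposure; RNA → RT-PCR → FAM primer extension → HpaI cut → CE fluorescence. Gain/loss-of-signal fitted against DMSO negative control. Background-control readout.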

Experiment [8] in a line: ATG_TCF_b_cat_CIS: Attagene CIS-FACTORIAL HepG2 Assay for human T-Cell-Factor with beta-catenin (TCF/b-cat) (AID 2282965). Particulars: HepG2 TCF/beta-catenin cis-reporter transcription, actives raise or lower the signal. In short, it runs like this:
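HepG2 cells transiently transfected with cis-promoter-driven multiplexed reporter units; reporter mRNA measured 24 h after dosing by RT-PCR, FAM labelling, HpaI digestion and capillary electrophoresis. Bidirectional fitting relative to DMSO baseline.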

In experiment [9] the target is Signal transducer and activator of transcription 3 (Homo sapiens) (UniProt P40763). The experiment can be described thus: ATG_STAT3_CIS: Attagene CIS-FACTORIAL HepG2 Assay for human Signal Transducer and Activator of Transcription 3 (STAT3) (AID 2282963). Particulars: HepG2, Attagene cis-factorial STAT3 reporter transcription; actives raise or lower the signal. In short, it runs like this: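 HepG2 cells transiently transfected with multiple cis-element-driven reporter units report endogenous transcription factor activity. After 24 h compound exposure, reporter mRNA is measured by RT-PCR, 6-FAM labelling, HpaI digestion and capillary electrophoresis. Fitted bidirectionally versus DMSO.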

A short description of experiment [10]: ATG_PPRE_CIS: Attagene CIS-FACTORIAL HepG2 Assay for human Peroxisome Proliferator-activated Response Element (PPRE) (AID 2282958). The settings on record: HepG2 PPRE cis-element reporter, Attagene transcription factor profiling; actives raise or lower the signal. In short, it runs like this: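 After human HepG2 hepatoma cells were transiently transfected with cis-promoter reporter constructs, they were exposed to test chemicals for 24 hours. Reporter RNA was then reverse-transcribed, PCR-amplified, FAM-labeled, HpaI-digested and quantified by capillary electrophoresis.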

Chain of Transcription factor Sp1 (Homo sapiens) (P08047 whole entry, looked up): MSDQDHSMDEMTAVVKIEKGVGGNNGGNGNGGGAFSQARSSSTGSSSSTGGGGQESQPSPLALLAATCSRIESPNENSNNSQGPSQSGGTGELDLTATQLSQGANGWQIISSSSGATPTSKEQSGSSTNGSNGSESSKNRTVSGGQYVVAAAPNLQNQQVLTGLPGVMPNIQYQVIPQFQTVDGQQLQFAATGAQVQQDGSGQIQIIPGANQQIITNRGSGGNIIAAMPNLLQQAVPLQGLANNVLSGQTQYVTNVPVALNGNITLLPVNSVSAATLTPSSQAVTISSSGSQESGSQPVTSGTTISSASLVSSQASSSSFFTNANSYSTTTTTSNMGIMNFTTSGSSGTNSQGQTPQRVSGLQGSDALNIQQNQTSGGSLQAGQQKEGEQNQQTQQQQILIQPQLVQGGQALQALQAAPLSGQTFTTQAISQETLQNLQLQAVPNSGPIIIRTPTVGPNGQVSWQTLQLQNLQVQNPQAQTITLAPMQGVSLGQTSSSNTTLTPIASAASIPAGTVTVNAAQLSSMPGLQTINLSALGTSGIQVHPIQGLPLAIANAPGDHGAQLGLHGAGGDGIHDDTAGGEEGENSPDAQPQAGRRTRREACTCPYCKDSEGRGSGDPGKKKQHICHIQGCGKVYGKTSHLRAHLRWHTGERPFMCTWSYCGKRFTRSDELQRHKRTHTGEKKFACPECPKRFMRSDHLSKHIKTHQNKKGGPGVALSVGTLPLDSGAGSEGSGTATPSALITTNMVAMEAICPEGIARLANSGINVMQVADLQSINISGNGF
Chain of Signal transducer and activator of transcription 3 (Homo sapiens) (P40763 whole entry, looked up): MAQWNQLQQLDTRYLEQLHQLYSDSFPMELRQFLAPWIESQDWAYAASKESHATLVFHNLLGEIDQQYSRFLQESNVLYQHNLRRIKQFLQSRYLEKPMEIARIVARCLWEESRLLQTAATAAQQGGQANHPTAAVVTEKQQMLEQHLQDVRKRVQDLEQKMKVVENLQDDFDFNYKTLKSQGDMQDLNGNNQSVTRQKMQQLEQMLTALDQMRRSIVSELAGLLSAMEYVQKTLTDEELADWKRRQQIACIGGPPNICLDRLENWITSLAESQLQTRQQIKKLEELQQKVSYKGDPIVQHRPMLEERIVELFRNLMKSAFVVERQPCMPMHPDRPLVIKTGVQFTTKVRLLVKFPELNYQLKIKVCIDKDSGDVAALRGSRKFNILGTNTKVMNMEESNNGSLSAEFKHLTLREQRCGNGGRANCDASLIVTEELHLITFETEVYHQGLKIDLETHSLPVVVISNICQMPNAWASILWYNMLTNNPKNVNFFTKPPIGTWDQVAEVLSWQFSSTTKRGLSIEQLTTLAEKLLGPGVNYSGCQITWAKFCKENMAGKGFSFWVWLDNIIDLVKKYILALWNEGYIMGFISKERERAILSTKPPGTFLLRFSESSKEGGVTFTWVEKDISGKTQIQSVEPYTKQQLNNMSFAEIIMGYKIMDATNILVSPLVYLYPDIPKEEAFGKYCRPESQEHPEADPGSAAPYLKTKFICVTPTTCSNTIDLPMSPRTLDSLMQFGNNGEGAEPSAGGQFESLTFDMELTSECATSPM
Chain of Paired box protein Pax-6 (Homo sapiens) (P26367 whole entry, looked up): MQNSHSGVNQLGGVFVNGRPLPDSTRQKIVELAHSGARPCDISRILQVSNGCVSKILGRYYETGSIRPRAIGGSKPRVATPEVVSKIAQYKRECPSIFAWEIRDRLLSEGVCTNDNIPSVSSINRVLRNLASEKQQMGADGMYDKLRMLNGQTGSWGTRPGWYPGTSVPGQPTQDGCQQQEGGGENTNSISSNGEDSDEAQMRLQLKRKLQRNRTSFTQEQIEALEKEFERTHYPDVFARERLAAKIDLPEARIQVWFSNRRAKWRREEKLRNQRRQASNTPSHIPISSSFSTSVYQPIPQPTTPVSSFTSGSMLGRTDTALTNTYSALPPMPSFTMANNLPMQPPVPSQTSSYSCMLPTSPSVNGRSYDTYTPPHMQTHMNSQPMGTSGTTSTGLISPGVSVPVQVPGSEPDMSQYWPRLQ

On to `S=C1NCCN1`, for which the call in [1], in [2], in experiment [3], in [4], in [5] and in experiment [6] was inactive. In addition, the compound was classed as inactive in experiment [7] and in experiment [8].

For `CSc1nnc(C(C)(C)C)c(=O)n1N`, the result in experiment [1], in experiment [2], in [3], in [4], in experiment [5] and in experiment [6] was inactive. Further, the compound was called inactive in experiment [9], in [7] and in [8].

Broadly, the AC50 is the concentration giving half of the maximal activity seen. With `CCOP(=S)(OCC)Oc1cc(C)nc(C(C)C)n1`, the result in [1], in experiment [3], in experiment [4], in experiment [5], in [7] and in experiment [8] was inactive. Further, the AC50 was 4.15 µM (active) in [2], 26 µM (active) in experiment [10] and 21.7 µM (active) in experiment [6].

Regarding `C#CCC1=C(C)C(OC(=O)C2C(C=C(C)C)C2(C)C)CC1=O` (stereo unspecified), the AC50 in experiment [1] is 72.1 µM (active); in experiment [2], 1.15 µM (active); in experiment [10], 13.2 µM (active); in [4], 82 µM (active); in [5], 50 µM (active); in experiment [6], 31 µM (active). In experiment [8], the AC50 was 38.7 µM (active). In addition, the compound was called inactive in [3] and in [7].

Regarding `C#CC(C)(C)NC(=O)c1cc(Cl)cc(Cl)c1`, the result in [1], in [3], in experiment [4], in experiment [5], in [7] and in experiment [8] was inactive. The AC50 in experiment [2] is 7.44 µM (active); in experiment [6] it was 50 µM (active).

As to `CNC(=O)Oc1cccc2c1OC(C)(C)O2`, the call in experiment [1], in experiment [4], in [6], in experiment [9], in experiment [7] and in experiment [8] was inactive. Besides, the AC50 in experiment [2] is 40.2 µM (active); in experiment [10], 50 µM (active); in [5] it was 50 µM (active).

Regarding `C[N+]1(C)CCCCC1`, the outcome in experiment [1], in [2], in experiment [10], in experiment [3], in [4] and in experiment [5] was inactive. The outcome in [6], in experiment [7] and in experiment [8] was inactive.

In the case of `CCCCN(CC)c1c([N+](=O)[O-])cc(C(F)(F)F)cc1[N+](=O)[O-]`, the compound was called inactive in [1], in [10], in experiment [3], in [4], in [5] and in experiment [6]. The outcome in [7] and in experiment [8] was inactive. In addition, the AC50 in experiment [2] was 7.62 µM (active).

Regarding `CC(Oc1cccc(Cl)c1)C(=O)O` (stereo unspecified), the call in [1], in experiment [2], in [10], in experiment [3], in experiment [4] and in experiment [5] was inactive. In addition, the compound was called inactive in experiment [6], in [7] and in experiment [8].

With `CSc1nc(NC(C)C)nc(NC(C)C)n1`, the call in experiment [1], in experiment [3], in experiment [4], in [5], in experiment [6] and in [9] was inactive. Further, the outcome in experiment [7] and in experiment [8] was inactive. The AC50 in experiment [2] was 4.94 µM (active).

On to `O=C(O)c1cc(Oc2ccc(C(F)(F)F)cc2Cl)ccc1[N+](=O)[O-]`, for which the outcome in experiment [1], in experiment [3], in [4], in experiment [5], in [6] and in [9] was inactive. Moreover, the result in experiment [7] and in experiment [8] was inactive. Besides, the AC50 in experiment [2] was 60 µM (active).

With `Nc1nc(N)nc(NC2CC2)n1`, the call in experiment [1], in experiment [2], in [3], in experiment [4], in experiment [5] and in experiment [6] was inactive. In addition, the outcome in experiment [7] and in experiment [8] was inactive.

For `CNC(=O)ON=C(SC)C(=O)N(C)C`, the compound was classed as inactive in experiment [1], in experiment [10], in experiment [3], in experiment [4], in [5] and in experiment [7]. In addition, the result in experiment [8] was inactive. The figures for the AC50 in experiment [2] and in experiment [6] were 29.3 µM (active) and 50 µM (active), respectively.

With `COP(=O)(OC)OC(Br)C(Cl)(Cl)Br` (stereo unspecified), the call in experiment [1], in experiment [2], in experiment [10], in [3], in experiment [4] and in [5] was inactive. Also, the compound was classed as inactive in [6], in experiment [7] and in [8].

On to `CON=C(C(=O)OC)c1ccccc1CON=C(C)c1cccc(C(F)(F)F)c1`, for which the outcome in [1], in [10], in experiment [3], in experiment [4], in [5] and in experiment [6] was inactive. For the same compound, the call in experiment [7] and in experiment [8] was inactive. For the same compound, the AC50 in experiment [2] is 32.1 µM (active).

With `CCc1cccc(C)c1N(C(=O)CCl)C(C)COC` (stereo unspecified), the result in experiment [1], in experiment [4], in experiment [5], in experiment [6], in experiment [7] and in [8] was inactive. Besides, the AC50 in experiment [2] is 0.603 µM (active).

For `CC(C)=CC1C(C(=O)OCN2C(=O)C3=C(CCCC3)C2=O)C1(C)C` (stereo unspecified), the AC50 in experiment [1] was 74 µM (active); in [2], 13.5 µM (active); in [3], 50 µM (active); in [6] it was 65.2 µM (active). Further, the outcome in experiment [4], in experiment [5], in experiment [9], in experiment [7] and in [8] was inactive.

Take `Cc1ccn2nc(S(=O)(=O)Nc3c(F)cccc3F)nc2n1`: the compound was classed as inactive in [1], in experiment [10], in experiment [3], in experiment [4], in [5] and in experiment [6]. Further, the result in experiment [7] and in experiment [8] was inactive. Further, in experiment [2], the AC50 was 9.86 µM (active).

For the compound `CNc1cnn(-c2cccc(C(F)(F)F)c2)c(=O)c1Cl`, the outcome in experiment [1], in [10], in experiment [4], in experiment [5], in experiment [6] and in experiment [7] was inactive. In addition, the result in experiment [8] was inactive. Besides, the figures for the AC50 in experiment [2] and in [3] were 20.1 µM (active) and 27.6 µM (active), respectively.
